Laboratory results as given in PubChem BioAssay (NCI).
About 83,000 compounds went through this panel and 20% of them were active in at least one assay; those are over-represented in the sample as a whole.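 Activity criterion: percent growth below 10, measured after cells in 96-well plates were exposed to a single compound concentration for 48 hours.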 Activity calls are given as the source filed them.

How the values were obtained:
Assay in all cases: NCI-60 one-dose screen, 48 h (100 = growth as untreated, 0 = no growth, -100 = all killed)
Details in all cases: 10 µM unless noted
SK-MEL-2 melanoma = tested on: SK-MEL-2 melanoma
EKVX NSCLC = tested on: EKVX NSCLC
SN12C renal = tested on: SN12C renal
UO-31 renal = tested on: UO-31 renal
TK-10 renal = tested on: TK-10 renal
ACHN renal = tested on: ACHN renal
CAKI-1 renal = tested on: CAKI-1 renal
A498 renal = tested on: A498 renal
CCRF-CEM leukemia = tested on: CCRF-CEM leukemia
MOLT-4 leukemia = tested on: MOLT-4 leukemia
SR leukemia = tested on: SR leukemia
RPMI-8226 leukemia = tested on: RPMI-8226 leukemia
OVCAR-8 ovarian = tested on: OVCAR-8 ovarian
OVCAR-5 ovarian = tested on: OVCAR-5 ovarian
SK-OV-3 ovarian = tested on: SK-OV-3 ovarian
IGROV1 ovarian = tested on: IGROV1 ovarian
OVCAR-3 ovarian = tested on: OVCAR-3 ovarian
NCI/ADR-RES ovarian = tested on: NCI/ADR-RES ovarian
HS 578T breast = tested on: HS 578T breast

Measured: growth

COc1ncc(-c2ccc3nc(N)n(-c4ccccc4C(F)(F)F)c(=O)c3c2)cc1S(=O)(=O)Nc1ccc(F)cc1F
active: UO-31 renal -13.4% | A498 renal -22.2% | RPMI-8226 leukemia 2.65% | IGROV1 ovarian 8.17% | OVCAR-3 ovarian 6.35%
inactive: SK-MEL-2 melanoma 29.2% | EKVX NSCLC 20.9% | SN12C renal 56% | TK-10 renal 54.5% | ACHN renal 69.3% | CAKI-1 renal 17.3% | CCRF-CEM leukemia 24.5% | MOLT-4 leukemia 74.5% | SR leukemia 39% | OVCAR-8 ovarian 50.1% | OVCAR-5 ovarian 14.7% | SK-OV-3 ovarian 72.1% | NCI/ADR-RES ovarian 25.4%

CC(C)=CCC[C@](C)(O)[C@H]1CC[C@]2(C)[C@@H]1CC[C@@H]1[C@@]3(C)CC[C@H](OC(=O)CCC(=O)O)C(C)(C)[C@@H]3CC[C@]12C
active: SK-MEL-2 melanoma -13.1% [100 µM] | CCRF-CEM leukemia 3.55% [100 µM] | MOLT-4 leukemia 5.86% [100 µM] | RPMI-8226 leukemia 9.12% [100 µM] | OVCAR-3 ovarian -32.1% [100 µM]
inactive: EKVX NSCLC 45.3% [100 µM] | SN12C renal 15% [100 µM] | UO-31 renal 19.5% [100 µM] | TK-10 renal 49.6% [100 µM] | ACHN renal 21.4% [100 µM] | CAKI-1 renal 21.4% [100 µM] | A498 renal 40.1% [100 µM] | SR leukemia 29% [100 µM] | OVCAR-8 ovarian 24.7% [100 µM] | OVCAR-5 ovarian 41.7% [100 µM] | SK-OV-3 ovarian 42.4% [100 µM] | IGROV1 ovarian 15.3% [100 µM] | HS 578T breast 41.2% [100 µM] | NCI/ADR-RES ovarian 29.9% [100 µM]

C=C(C)[C@@H]1CC[C@]2(C(=O)OC)CC[C@]3(C)[C@H](CC[C@@H]4[C@@](C)(CCc5nn[nH]n5)[C@H](C(=C)C)CC[C@]43C)[C@@H]12
active: SK-MEL-2 melanoma -60.8% [100 µM] | EKVX NSCLC 0.298% [100 µM] | SN12C renal -45.6% [100 µM] | UO-31 renal -88.5% [100 µM] | TK-10 renal 8.06% [100 µM] | ACHN renal 3.75% [100 µM] | CAKI-1 renal -17.2% [100 µM] | A498 renal -61.5% [100 µM] | CCRF-CEM leukemia 1.92% [100 µM] | MOLT-4 leukemia 0.832% [100 µM] | RPMI-8226 leukemia -0.796% [100 µM] | OVCAR-8 ovarian 7.09% [100 µM] | OVCAR-5 ovarian 5.88% [100 µM] | SK-OV-3 ovarian -2.47% [100 µM] | IGROV1 ovarian -8.32% [100 µM] | OVCAR-3 ovarian -60.4% [100 µM] | NCI/ADR-RES ovarian -7.5% [100 µM]
inactive: SR leukemia 21.7% [100 µM]

CC(C)=CC/C=C(/C)[C@H]1CC[C@]2(C)[C@@H]1CC[C@@H]1[C@@]3(C)CCCNC(C)(C)[C@@H]3CC[C@]12C
active: SK-MEL-2 melanoma -70% [100 µM] | EKVX NSCLC -71.2% [100 µM] | SN12C renal -85.2% [100 µM] | UO-31 renal -82.1% [100 µM] | TK-10 renal -67% [100 µM] | ACHN renal -77% [100 µM] | CAKI-1 renal -79.9% [100 µM] | A498 renal -88.6% [100 µM] | CCRF-CEM leukemia -15.7% [100 µM] | MOLT-4 leukemia -25.6% [100 µM] | RPMI-8226 leukemia -40.1% [100 µM] | OVCAR-8 ovarian -29.5% [100 µM] | OVCAR-5 ovarian -85.9% [100 µM] | SK-OV-3 ovarian -66.8% [100 µM] | IGROV1 ovarian -74.1% [100 µM] | OVCAR-3 ovarian -47.8% [100 µM] | HS 578T breast -50.2% [100 µM] | NCI/ADR-RES ovarian -69.6% [100 µM]
inactive: SR leukemia 15.2% [100 µM]

O=C1/C(=C/c2ccc(OCc3ccccc3)cc2)Oc2cc(OCCN3CCCCC3)ccc21
inactive: SK-MEL-2 melanoma 112% | EKVX NSCLC 80.5% | SN12C renal 82.4% | UO-31 renal 70.6% | TK-10 renal 104% | ACHN renal 89.6% | CAKI-1 renal 70.5% | A498 renal 60.9% | CCRF-CEM leukemia 73% | MOLT-4 leukemia 76.1% | SR leukemia 13.3% | RPMI-8226 leukemia 54% | OVCAR-8 ovarian 89.8% | OVCAR-5 ovarian 88.8% | SK-OV-3 ovarian 104% | IGROV1 ovarian 87% | OVCAR-3 ovarian 88.1% | NCI/ADR-RES ovarian 79.2%

CC(=O)n1cc(C=O)c2ccccc21
inactive: SK-MEL-2 melanoma 97.9% | EKVX NSCLC 109% | SN12C renal 97.7% | UO-31 renal 72% | TK-10 renal 100% | ACHN renal 106% | CAKI-1 renal 100% | A498 renal 113% | CCRF-CEM leukemia 80.9% | MOLT-4 leukemia 91% | SR leukemia 97.3% | RPMI-8226 leukemia 97.6% | OVCAR-8 ovarian 86.7% | OVCAR-5 ovarian 104% | SK-OV-3 ovarian 116% | IGROV1 ovarian 112% | OVCAR-3 ovarian 104% | HS 578T breast 104% | NCI/ADR-RES ovarian 96.4%

C=C(C)[C@@H]1CC[C@]2(COCCC#N)CC[C@]3(C)[C@H](CC[C@@H]4[C@@](C)(CCCNCCC#N)[C@H](C(=C)C)CC[C@]43C)[C@@H]12
inactive: SK-MEL-2 melanoma 10% [100 µM] | EKVX NSCLC 92.9% [100 µM] | SN12C renal 27.9% [100 µM] | UO-31 renal 15.3% [100 µM] | TK-10 renal 49.7% [100 µM] | ACHN renal 11.4% [100 µM] | CAKI-1 renal 27% [100 µM] | A498 renal 90.5% [100 µM] | SR leukemia 19.1% [100 µM] | OVCAR-5 ovarian 36.7% [100 µM] | SK-OV-3 ovarian 65.1% [100 µM] | HS 578T breast 22.2% [100 µM] | NCI/ADR-RES ovarian 46.3% [100 µM]
active: CCRF-CEM leukemia 1.32% [100 µM] | MOLT-4 leukemia 2.22% [100 µM] | RPMI-8226 leukemia -37.1% [100 µM] | OVCAR-8 ovarian 3.88% [100 µM] | IGROV1 ovarian 7.81% [100 µM] | OVCAR-3 ovarian -0.365% [100 µM]

Cc1ccc(Cn2c(O)c(N=NC(=O)c3ccc(S(N)(=O)=O)cc3)c3ccccc32)cc1
inactive: SK-MEL-2 melanoma 109% | EKVX NSCLC 103% | SN12C renal 96.9% | UO-31 renal 73% | TK-10 renal 106% | ACHN renal 93.3% | CAKI-1 renal 92.9% | A498 renal 86.8% | CCRF-CEM leukemia 106% | MOLT-4 leukemia 93.8% | SR leukemia 104% | RPMI-8226 leukemia 91.7% | OVCAR-8 ovarian 92.7% | OVCAR-5 ovarian 109% | SK-OV-3 ovarian 109% | IGROV1 ovarian 107% | OVCAR-3 ovarian 107% | NCI/ADR-RES ovarian 108%

Cc1nc(Cl)cc(N(c2cc(Cl)nc(C)n2)c2ncc(C(=O)Nc3c(C)cccc3Cl)s2)n1
active: CAKI-1 renal 4% | IGROV1 ovarian -22%
inactive: SK-MEL-2 melanoma 87.4% | EKVX NSCLC 84.7% | SN12C renal 37.5% | UO-31 renal 24.8% | TK-10 renal 36.7% | ACHN renal 14.1% | A498 renal 35.6% | CCRF-CEM leukemia 53.7% | MOLT-4 leukemia 40.6% | SR leukemia 86.9% | RPMI-8226 leukemia 50.8% | OVCAR-8 ovarian 63.1% | OVCAR-5 ovarian 38.5% | SK-OV-3 ovarian 39.8% | OVCAR-3 ovarian 49.9% | NCI/ADR-RES ovarian 59.3%

CC[C@]12C=CCN3CC[C@@]4(c5ccc(OC)cc5N(C)[C@H]4[C@@](O)(C(=O)OC)[C@@H]1OC(=O)CCC(=O)N[C@H](Cc1c[nH]c4ccccc14)C(=O)OC)[C@@H]32
inactive: SR leukemia 26% [100 µM]
active: SK-MEL-2 melanoma -48.8% [100 µM] | EKVX NSCLC -58.7% [100 µM] | SN12C renal -68.7% [100 µM] | UO-31 renal -55.5% [100 µM] | TK-10 renal -38.7% [100 µM] | ACHN renal -64.7% [100 µM] | CAKI-1 renal -71% [100 µM] | A498 renal -49.9% [100 µM] | CCRF-CEM leukemia 7.07% [100 µM] | MOLT-4 leukemia -12.4% [100 µM] | RPMI-8226 leukemia 0.693% [100 µM] | OVCAR-8 ovarian 0.282% [100 µM] | OVCAR-5 ovarian -58.1% [100 µM] | SK-OV-3 ovarian -18.1% [100 µM] | IGROV1 ovarian -38.7% [100 µM] | OVCAR-3 ovarian -48.8% [100 µM] | HS 578T breast -43.8% [100 µM] | NCI/ADR-RES ovarian -30.7% [100 µM]

COc1ccc(/C=C/C=C\C(=O)c2ccc(-n3ccnc3)cc2)cc1
inactive: SK-MEL-2 melanoma 108% | EKVX NSCLC 96.6% | SN12C renal 90.7% | UO-31 renal 73.9% | TK-10 renal 96.3% | ACHN renal 94.4% | CAKI-1 renal 90.9% | A498 renal 73.3% | CCRF-CEM leukemia 80.2% | MOLT-4 leukemia 75% | SR leukemia 82.1% | RPMI-8226 leukemia 71.5% | OVCAR-8 ovarian 86.4% | OVCAR-5 ovarian 103% | SK-OV-3 ovarian 97% | IGROV1 ovarian 93.5% | OVCAR-3 ovarian 96.7% | HS 578T breast 91.1% | NCI/ADR-RES ovarian 104%

COC(=O)c1cc2c(=O)[nH]cc3c2c(n1)CCC3
inactive: SK-MEL-2 melanoma 95.2% | EKVX NSCLC 101% | SN12C renal 97.2% | UO-31 renal 75.4% | TK-10 renal 106% | ACHN renal 105% | CAKI-1 renal 97.4% | A498 renal 104% | CCRF-CEM leukemia 103% | MOLT-4 leukemia 100% | SR leukemia 113% | RPMI-8226 leukemia 76.2% | OVCAR-8 ovarian 105% | OVCAR-5 ovarian 99.8% | SK-OV-3 ovarian 100% | OVCAR-3 ovarian 99.1% | HS 578T breast 109% | NCI/ADR-RES ovarian 108%

C=C(C)[C@@H]1CC[C@]2(C(N)=O)CC[C@]3(C)[C@H](CC[C@@H]4[C@@]5(C)C/C(=C/c6cccnc6)C(=O)C(C)(C)[C@@H]5CC[C@]43C)[C@@H]12
inactive: EKVX NSCLC 21.2% [100 µM] | SN12C renal 18.5% [100 µM] | UO-31 renal 10.2% [100 µM] | TK-10 renal 23.5% [100 µM] | A498 renal 17.3% [100 µM] | SR leukemia 10.7% [100 µM] | OVCAR-8 ovarian 20.3% [100 µM] | SK-OV-3 ovarian 12.9% [100 µM] | IGROV1 ovarian 14.9% [100 µM] | OVCAR-3 ovarian 12.5% [100 µM] | HS 578T breast 25.5% [100 µM] | NCI/ADR-RES ovarian 14.7% [100 µM]
active: SK-MEL-2 melanoma -47.4% [100 µM] | ACHN renal 7.09% [100 µM] | CAKI-1 renal 8.38% [100 µM] | CCRF-CEM leukemia 7.08% [100 µM] | MOLT-4 leukemia 2.39% [100 µM] | RPMI-8226 leukemia 6.37% [100 µM] | OVCAR-5 ovarian -6.45% [100 µM]
